“And” between values parts separate entries of the source, which are not always exact repeats. Equal entries are not always repeated. Records with an inconclusive call do not appear. Entries that show only a call come without a potency. Values without a mark were called inactive. The source made the active and inactive calls. Calls come from the whole dose curve; as a rule, active = well fitted curve in the direction sought with a large enough effect; inconclusive = small, poorly fitted or top-dose-only effect, or another doubt; inactive = no such curve, though single readings can be large; an effect the other way counts as inactive or inconclusive.
How the values were obtained:
[1] = target: Cellular tumor antigen p53 (Homo sapiens) (UniProt P04637); test: Primary qHTS for small molecule compounds that upregulate eGFP-tagged delta133p53alpha (in N-terminal) cells. (AID 2060322); conditions: NCI-H358 eGFP-delta133p53alpha fluorescence, 24 h; activation: stronger effect = higher value; note: nearly all actives have a fitted effect of over 75% in size; note: potency is the fitted concentration of half-maximal effect; for activation: series mostly up to about 56 µM
Chain of Cellular tumor antigen p53 (Homo sapiens) (P04637 whole entry, looked up): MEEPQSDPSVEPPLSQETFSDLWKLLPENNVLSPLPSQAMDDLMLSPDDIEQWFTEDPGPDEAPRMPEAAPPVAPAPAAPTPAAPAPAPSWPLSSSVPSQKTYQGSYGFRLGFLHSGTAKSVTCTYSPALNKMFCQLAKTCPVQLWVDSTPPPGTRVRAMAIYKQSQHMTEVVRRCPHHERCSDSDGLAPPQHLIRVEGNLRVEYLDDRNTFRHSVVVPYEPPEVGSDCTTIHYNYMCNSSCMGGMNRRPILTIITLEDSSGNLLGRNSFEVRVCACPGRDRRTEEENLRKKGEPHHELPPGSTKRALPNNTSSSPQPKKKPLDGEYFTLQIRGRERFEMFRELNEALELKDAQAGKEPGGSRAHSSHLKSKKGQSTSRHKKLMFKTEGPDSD
Outline: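 NCI-H358 cells pre-induced 24 h with 10 ng/ml doxycycline to express N-terminal eGFP-delta133p53alpha, then dosed 24 h at 37C without doxycycline; fixed, Hoechst-stained, GFP intensity by laser scanning cytometry, normalized to DMSO (0%) and 57.5 uM 5-azacytidine (100%).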

[2] = target: Aldehyde dehydrogenase, mitochondrial (Homo sapiens) (UniProt P05091); test: qHTS for Inhibitors of the Aldehyde Dehydrogenase Family (ALDH2) Primary screen (AID 2061308); note: nearly all actives have a fitted effect of over 55% in size
[3] = target: Retinaldehyde dehydrogenase 3 (Homo sapiens) (UniProt P47895); test: qHTS for Inhibitors of the Aldehyde Dehydrogenase Family (ALDH1A3) Primary screen (AID 2061315)

Row | SMILES | activation [1] | Potency [2] | Potency [3] | Potency [1] | activity change, negative = inhibition [2] | activity change, negative = inhibition [3]
1 | O=C(/C=C/c1ccc(O)cc1)OC[C@H]1O[C@H](O[C@@]2(CO)O[C@@H](CO)[C@H](O)[C@H]2O)[C@H](O)[C@@H](O)[C@@H]1O | 6.25% | inactive | inactive |  |  | 
2 | CC1=C(C(=O)O)/C(=C\CO[C@@H]2O[C@H](CO)[C@@H](O)[C@H](O)[C@H]2O)C(OC(=O)/C=C\c2ccc(O)cc2)C1 (some centres undefined) | 8.93% | inactive | inactive |  |  | 
3 | CN1CCN(c2ccc(Nc3cc(-c4cccc(-n5ccc6cc(C7CC7)cc(F)c6c5=O)c4CO)cn(C)c3=O)nc2)CC1 | 2.68% | inactive | inactive |  |  | 
4 | CC1=C(C(=O)O)/C(=C\CO[C@@H]2O[C@H](CO)[C@@H](O)[C@H](O)[C@H]2O)C(OC(=O)/C=C/c2ccc(O)cc2)C1 (some centres undefined) | -3.82% | inactive | inactive |  |  | 
5 | CCOP(=O)(Cc1ccc(C(=O)Nc2ccc(Br)cc2C#N)cc1)OCC | 2.33% | inactive | inactive |  |  | 
6 | COC(=O)CCc1cc2ccoc2c(OC)c1O[C@@H]1O[C@H](CO)[C@@H](O)[C@H](O)[C@H]1O | -27.7% | inactive | inactive |  |  | 
7 | Cc1cn2cc(CC(=O)N3CCC4(CC3)CN(Cc3ccc(-n5nccn5)cc3Cl)C4)nc2s1 | -8.93% | inactive | inactive |  |  | 
8 | CC1=C(C(=O)OC2OC(COC3OC(CO)C(O)C(O)C3O)C(O)C(O)C2O)C(C)(C)CCC1 (centres undefined) | -14.5% | inactive | inactive |  |  | 
9 | CC(=O)O[C@@H]1[C@H]2[C@@H](OC(=O)c3ccccc3)[C@@H](C)C[C@]2(O)[C@H](OC(C)=O)[C@@]2(C)[C@@H]3CC(C)(C)C(=O)[C@]3(OC(C)=O)C[C@@]12C | -15.2% | inactive | inactive |  |  | 
10 | COc1ccc(CCc2nc3cc(-c4c(C)noc4C)ccc3n2CC(C)N2CCOCC2)cc1Cl (centres undefined) | 3.67% | inactive | inactive |  |  | 
11 | O=C(Nc1c(-c2cccs2)nc2ccccn12)c1ccc(Cl)cc1 | -8.59% | inactive | inactive |  |  | 
12 | COc1cc(/C=C/c2ccccc2)c(C(=O)O)c(O)c1CC=C(C)C | -9.82% | inactive | inactive |  |  | 
13 | Nc1nc(Nc2ccc3c(c2)CCC(N2CCCC2)CC3)nn1-c1cc2c(nn1)-c1ccccc1CCC2 (centres undefined) |  | inactive | inactive | 26.9 µM (active) |  | 
14 | C/C=C(/C)C(=O)OC1C(OC(C)=O)C23C(O)OC4(CCC5C6(C)CCC(OC7OC(C(=O)O)C(O)C(OC8OC(CO)C(O)C(O)C8OC8OC(C)C(O)C(O)C8OC8OCC(O)C(O)C8O)C7OC7OC(CO)C(O)C(O)C7O)C(C)(C)C6CCC5(C)C4(C)CC2OC(C)=O)C3CC1(C)C (centres undefined) | -7.63% |  |  |  | 23.8% [at 11.2 µM] | 2.15% [at 11.2 µM]
15 | C=CC(C)(C)c1[nH]c2cc3c(cc2c1CC1NC(=O)C2CCCN2C1=O)C=CC(C)(C)O3 (centres undefined) | -13% | inactive | inactive |  |  | 
16 | COCC1OC(n2cnc3c(=O)[nH]cnc32)C(O)C1O (centres undefined) | 6.11% | inactive | inactive |  |  | 
17 | CN1C(=O)c2ccccc2-n2c(nc3ccccc3c2=O)[C@@]12O[C@H]2c1ccccc1 | 13% | inactive | inactive |  |  | 
18 | C=C1C[C@]23C[C@H]1CC[C@H]2[C@]1(C)CC[C@H](O)[C@@](C)(C(=O)O)[C@H]1[C@@H]3C(=O)O | -6.11% | inactive | inactive |  |  | 
19 | C[C@H](N)C(=O)N[C@@H](Cc1ccc(O)cc1)C(=O)N1CCC[C@H]1C(=O)NCC(=O)N[C@@H](CCCCN)C(=O)N[C@@H](Cc1ccccc1)C(N)=O | -5.67% |  |  |  | 4.44% [at 11.2 µM] | -9.63% [at 11.2 µM]
20 | CC(C#N)C(C)O[C@@H]1O[C@H](CO)[C@@H](O)[C@H](O)[C@H]1O (some centres undefined) | 24.1% | inactive | inactive |  |  | 
21 | O=S(=O)(c1ccc(S(=O)(=O)n2cnc3ccccc32)cc1)N1CCCCCC1 | 0.333% | inactive | inactive |  |  | 
22 | CC1(C)O[C@H]2CC(=O)OC[C@]23[C@H]2CC[C@@]4(C)[C@H](c5ccoc5)OC(=O)[C@H]5O[C@]54[C@]2(C)C(=O)C[C@@H]13 | -25.4% and 64.1% and 3.82% | inactive | inactive |  |  | 
23 | CC(=O)OC[C@]1(O)[C@H]2[C@H](OC(=O)CC(C)C)OC=C(CO[C@@H]3O[C@H](CO)[C@@H](O)[C@H](O)[C@H]3O)[C@H]2C[C@@H]1O | -1.79% | inactive | inactive |  |  | 

Source: PubChem BioAssay (NCATS)
